Screening data deposited in PubChem by National Center for Advancing Translational Sciences (NCATS).
A selection: hits, their analogues and other compounds. The true share with any hit is near 6.2%.
ATXN viability = Viability Counterscreen for Primary qHTS for Inhibitors of ATXN expression. 0.49% of 400,000 active. Potency, µM (series often up to 56.7 µM), actives largely listed as cytotoxic. S2 cells (HEK-293 line with an ATXN2-luciferase reporter) viability, CellTiter-Fluor protease fluorescence, 24 h; note: nearly all actives have a fitted effect of over 40% in size
HT1080 IDH1KD tx = qHTS for induction of synthetic lethality in tumor cells producing 2HG: qHTS for the HT-1080-IDH1KD cell line. Potency, µM (doses to about 46.1 µM), actives largely listed as cytotoxic. 2% of 360,000 active. HT-1080 IDH1 knockdown viability, ATP luminescence, 48 h
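IDH1KD HT-1080 cells, 750/well, RPMI + 5% FBS; compound pinned after 2 h settling; 48 h, 37 °C; CellTiter-Glo luminescence; % activity normalised to DMSO and no-cell wells; curves fitted, classed by r2 and efficacy.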
KB-V1 MDR tox = qHTS assay for MDR1-selective chemotherapeutics: Primary screen using the drug-selected MDR subline cells KB-V1; AID 1347076, 2019; 3.4% of 400,000 active; Potency, µM (top dose mostly 46.1 µM), hits mostly cytotoxic; KB-V1 MDR cells viability, CellTiter-Glo, 72 h; note: nearly all actives have a fitted effect of over 60% in size
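In this primary screen, KB-V1 cells overexpressing P-gp are incubated with library compounds (lowest to highest concentration) for 72 h at 37 degrees C before a luminescent ATP viability read.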
ATXN2 expr inh = Primary qHTS for Inhibitors of ATXN expression | HEK-293 ATXN2-luciferase reporter, luminescence, 24 h | Potency, µM (doses to about 57 µM), actives largely listed as inhibitors | 0.72% of 360,000 active | AID 1745845, 2022; note: nearly all actives have a fitted effect of over 55% in size
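ATXN2-luciferase reporter cells (luciferase flanked by upstream and downstream ATXN2 gene portions) were treated 24 h at 37 °C with compounds at up to 57 uM. SteadyGlo luminescence gave expression; GF-AFC fluorescence gave viability.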
KB-3-1 tox = qHTS assay for MDR1-selective chemotherapeutics: Primary screen using the parental adenocarcinoma cell KB-3-1; Potency, µM (titrated, usually from 46.1 µM), most hits filed as cytotoxic; KB-3-1 viability, CellTiter-Glo ATP luminescence, 72 h; 1.4% of 400,000 active; note: nearly all actives have a fitted effect of over 60% in size
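Cells are dispensed, compounds pinned in, plates held at 37 °C for 72 h, then CellTiter-Glo is added and luminescence read after 10 minutes. Cell line: parental KB-3-1 in phenol-red-free DMEM, 10% FBS.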
HT1080-NT tox = qHTS for induction of synthetic lethality in tumor cells producing 2HG: qHTS for the HT-1080-NT fibrosarcoma cell line; HT-1080-NT fibrosarcoma viability, CellTiter-Glo ATP luminescence, 48 h; Potency, µM (doses to about 46.1 µM), most hits filed as cytotoxic; 1.6% of 360,000 active;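 note: NT is the 2HG producing partner of a matched IDH1 knockdown line; nearly all actives have a fitted effect of over 55% in size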
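A 48-hour cytotoxicity screen used HT-1080-NT cells plated 2 hours before compound delivery. ATP-based CellTiter-Glo luminescence measured viability, normalized to DMSO and no-cell controls.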
Of the large screens only hits and unclear results are named; the others gave an inactive call. Calls come from the whole dose curve; as a rule, active = well fitted curve in the direction sought with a large enough effect; inconclusive = small, poorly fitted or top-dose-only effect, or another doubt; inactive = no such curve, though single readings can be large; an effect the other way counts as inactive or inconclusive.

COc1ccccc1NC(=O)C12CC3CC(C1)CC(c1ccc(C)cc1)(C3)C2	KB-V1 MDR tox 16µM
COc1ccc(C(=O)N2CCN(C)C(=O)[C@@H]2C)cc1OC1CCN(C(C)=O)CC1	none
OC(c1ccccc1)(c1ccccc1)C1CCN(CCCOc2cccc(OC(F)(F)F)c2)CC1	HT1080 IDH1KD tx 16µM, ATXN2 expr inh inconclusive, KB-3-1 tox inconclusive, HT1080-NT tox 18µM (no result: ATXN viability)
COc1ccc(C(C(=O)NC(C)(C)C)N(Cc2ccc(C)cc2)C(=O)CCC(=O)Nc2cc(C)on2)cc1 (stereo unspecified)	KB-3-1 tox inconclusive (no result: ATXN2 expr inh)
CC1=CC(=O)C(C(C)C)=C/C1=N/OC(=O)c1cccc([N+](=O)[O-])c1	HT1080-NT tox 10µM
COc1ccc(/C=C/C(=O)Nc2ccccc2C)cc1S(=O)(=O)N1CCOCC1	ATXN viability inconclusive, KB-3-1 tox inconclusive, HT1080-NT tox 13µM (no result: ATXN2 expr inh)
CCOC(=O)c1c(NC(=O)CSc2nc3ccccc3s2)sc(C)c1C	KB-V1 MDR tox 13µM
Cc1ccc(S(=O)(=O)Nc2ccccc2C=Nc2cccc(C)c2C)cc1	none
Cc1c(CN2CCOc3c(cc(-c4ncc(C(F)(F)F)cc4Cl)cc3OCC3CCCO3)C2)cnn1C (stereo unspecified)	none (no result: HT1080 IDH1KD tx, KB-V1 MDR tox, ATXN2 expr inh, KB-3-1 tox, HT1080-NT tox)
COc1ccc(-c2cc(C(=O)N3CCN(c4ccccn4)CC3)c3ccccc3n2)cc1	ATXN viability inconclusive, HT1080 IDH1KD tx inconclusive, HT1080-NT tox inconclusive
CCn1c(SCC(=O)NC2CCCCC2C)nnc1-c1ccc(OC)cc1 (stereo unspecified)	KB-V1 MDR tox 2.6µM
CCOC(=O)c1c(-c2ccc(C)o2)csc1NC(=O)CSc1nncs1	HT1080 IDH1KD tx inconclusive, KB-V1 MDR tox 15µM, HT1080-NT tox inconclusive
COc1ccc(-c2nc3ccc(C4=NNC(=O)CC4C)cc3[nH]2)cc1 (stereo unspecified)	ATXN viability inconclusive (no result: HT1080 IDH1KD tx, KB-V1 MDR tox, KB-3-1 tox, HT1080-NT tox)
COc1ccc(C2CC(=O)N(CC(=O)Nc3ccc(C(C)=O)cc3)c3ccccc3S2)cc1OC (stereo unspecified)	ATXN viability inconclusive, KB-V1 MDR tox inconclusive, ATXN2 expr inh inconclusive (no result: HT1080 IDH1KD tx, HT1080-NT tox)
Cc1cccc(N2C(=O)CN(Cc3sccc3C)C2=S)c1	KB-V1 MDR tox 23.1µM, KB-3-1 tox inconclusive
Cc1cccc(NC(=O)c2nc[nH]c2C(=O)N[C@@H](C)c2ccccc2)c1	HT1080 IDH1KD tx 15µM, ATXN2 expr inh inconclusive, HT1080-NT tox inconclusive (no result: ATXN viability)
CCC(=O)NC(Cc1ccccc1)c1ccc2c(c1)OCCCO2 (stereo unspecified)	KB-V1 MDR tox 13µM
Cc1ccc(NC(=S)N(CCN(C)C)Cc2cc3cccc(C)c3[nH]c2=O)cc1	KB-V1 MDR tox 3.26µM
CCc1ccc2nc(SCC(=O)N3CC(=O)Nc4ccccc43)c(C#N)cc2c1	ATXN viability inconclusive, HT1080 IDH1KD tx 5.8µM, KB-V1 MDR tox 6.51µM, KB-3-1 tox 5.17µM, HT1080-NT tox inconclusive
CCc1cccc2c(C(=O)COC(=O)c3ccccc3)c[nH]c12	KB-V1 MDR tox inconclusive
CCC(C)c1ccc(NC(=S)NCc2cccnc2)cc1 (stereo unspecified)	KB-V1 MDR tox 18.4µM, KB-3-1 tox inconclusive
COc1ccc(C2CC(=O)C=C(NCc3ccc4c(c3)OCO4)C2)cc1 (stereo unspecified)	KB-V1 MDR tox inconclusive (no result: ATXN2 expr inh)
O=C(CSC1=Nc2ccccc2C2CC=NN12)NCc1ccco1 (stereo unspecified)	HT1080 IDH1KD tx 7.3µM, KB-V1 MDR tox inconclusive, KB-3-1 tox inconclusive, HT1080-NT tox inconclusive
Cc1cc(C)c2[nH]c(=O)c(CN(Cc3ccco3)C(=S)NCC3CCCO3)cc2c1 (stereo unspecified)	ATXN viability inconclusive
COc1ccccc1NC(=O)C(=O)NCC(c1cccnc1)N1CCc2ccccc2C1 (stereo unspecified)	KB-3-1 tox inconclusive (no result: ATXN viability, HT1080 IDH1KD tx, ATXN2 expr inh, HT1080-NT tox)
O=C(O)CCSCCC(=O)O	none
C/C(=N/NC(=O)c1ccncc1)C(=O)O	none (no result: HT1080 IDH1KD tx, KB-V1 MDR tox, KB-3-1 tox, HT1080-NT tox)
